BRCA1 expr act – activators of BRCA1 expression | MCF7-BRCA1-FFLuc reporter, luminescence, 48 h; response scale: scaled: vehicle 0%, 10 µM genistein 100% | Potency, µM (top dose mostly 46.1 µM), inactives show at the highest dose activation, usual class: activators | actives 1.1% (n = 380,000) | AID 624202; note: potency is the fitted concentration of half-maximal effect; nearly all actives have a fitted effect of over 80% in size
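Luminescence from a BRCA1-driven firefly luciferase in MCF7 cells was read after 48 h compound exposure at 37 C. Data normalized against DMSO and a 10microM genistein activation control, then curve-fitted across the titration.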
Nrf2 activator – Nrf2 pathway activation; Potency, µM (titrated, usually from 46.1 µM), for inactives: at the top dose activation, actives largely listed as activators; AREc32 ARE-luciferase reporter (MCF7-derived line), luminescence, 24 h; actives 0.31% (n = 410,000); AID 624171; note: potency is the fitted concentration of half-maximal effect; % of control where 0% means no effect; nearly all actives have a fitted effect of over 65% in size
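AREc32_Fluc, 1000 cells/well, OPTI-MEM + 5% FBS, o/n 37 deg C 5% CO2; 23 nL cpd by pin tool, 24 hr; Steady-Glo 30 min RT, luminescence.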
IL-2 act – IL-2 activation; IL-2 activation reporter assay, cell-based qHTS; stimulated with anti-CD3/CD4/CD28 beads; in transgenic mouse T cells; activation, % (series mostly up to about 46 µM); actives 0.065% (n = 360,000); in the data active = activation above about 50%; inconclusive = mostly about 30% to 49%; note: 0% is about no effect
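Unstimulated transgenic mouse T cells, 750 per well, received compound and, after 60 minutes, anti-CD3/anti-CD4 bead plus anti-CD28 stimulation. EGFP and DsRed were quantified after 18 hours.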
ELG1 repair inh – ELG1-dependent DNA repair inhibition | HEK293T ELG1-luciferase reporter, luminescence, 16 h; DNA damage induced by 5-fluorouridine | Potency, µM (top dose mostly 46.1 µM), inactives show at the highest dose activity change, negative = inhibition, usual class: inhibitors | actives 2.3% (n = 330,000); note: potency is the fitted concentration of half-maximal effect; % is set by controls: 0 for no effect and ±100 for the full control effect; nearly all actives have a fitted effect of over 55% in size
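Reporter activity after DNA damage by 5-fluorouridine is monitored. Compound-treated cells incubate 16 hr at 37 °C, then ONE-Glo is added for 30 min before luminescence reading.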
* hit, by the source's call; ? = inconclusive; nt = no result shown; [ ] = another dose, or the depositor's remark. This is a sample that favours compounds with a hit; in the whole collection about 3.1% have one here. Unless noted, calls come from the whole dose curve; as a rule, active = well fitted curve in the direction sought with a large enough effect; inconclusive = small, poorly fitted or top-dose-only effect, or another doubt; inactive = no such curve, though single readings can be large; an effect the other way counts as inactive or inconclusive.

SMILES	BRCA1 expr act	Nrf2 activator	IL-2 act	ELG1 repair inh
Cc1nc(N2CCCCC2)c2c(-c3cccs3)csc2n1	-12%	2%	-1	?
Nc1nnc(-c2ccncc2)s1	1%	0%	-1	-18%
CC1CCN(c2ccc(C(=O)NCCc3ccccc3)cn2)CC1	?	2%	-1	?
Cc1ccc(NC(=O)CSc2nnc(-c3ccccc3C)o2)cc1C	25%	3%	2	?
Cc1cc(C)c(C)c(S(=O)(=O)N2CCC(C(=O)Nc3ccc(S(=O)(=O)N4CCOCC4)cc3)CC2)c1C	-59%	4%	-1	12µM*
CC(=O)C(C)n1c(CN(C)Cc2ccccc2)nc2c1c(=O)n(C)c(=O)n2C (configuration not stated)	-8%	4%	-2	2%
O=C(Nc1ccc2[nH]ccc2c1)c1cccs1	3.2µM*	4%	0	?
COc1ccc(Br)cc1C1Nc2cccc3cccc(c23)N1	-24%	13µM*	-1	-9%
CCC(=O)N1CCN(c2ccc(NC(=O)COc3ccccc3[N+](=O)[O-])cc2)CC1	-8%	-1%	0	23µM*
Cc1sc2nc(C3CC3)nc(N3CCN(C(=O)c4ccc(F)cc4)CC3)c2c1C	-40%	4%	0	?
O=C(NCCS(=O)(=O)N1CCN(c2cccc(Cl)c2)CC1)C(c1ccccc1)c1ccccc1	nt	3%	nt	nt
COc1cc(C(=O)Nc2ccc(Cl)c(C(F)(F)F)c2)cc(OC)c1OC	-53%	0%	-2	5.2µM*
COCCOC(=O)c1c(C)nc(SCC(=O)Nc2cccc3ccccc23)c(C#N)c1-c1ccco1	-32%	9%	-5	13µM*
O=C(N/N=C/C(Br)=C/c1ccccc1)c1ccccc1F	?	13µM*	-5	?
COc1ccc(OCc2cc(-c3ccc(Cl)cc3)no2)cc1	21%	2%	0	-1%
O=S(=O)(c1ccc2ccccc2c1)n1nc(-c2ccco2)nc1NCc1cccc(Cl)c1	nt	0%	nt	nt
Cc1cc(O)cc(O)c1/C=N/NC(=O)c1ccc2c(c1)OCCO2	-49%	0%	1	nt
C=CCOC(=O)c1sc(NC(=O)c2ccco2)nc1C	11%	5µM*	0	?
COc1cccc(C2C(C(=O)c3ccc(C)o3)=C(O)C(=O)N2CCN2CCOCC2)c1 (configuration not stated)	-8%	0%	-1	21µM*
Cc1ccc(-c2cc(N)n(-c3ccc(C)cc3)n2)cc1	10µM*	6%	2	?
O=C(Nc1cccc(S(=O)(=O)N2CCOCC2)c1)c1ccc2c(=O)n3c(nc2c1)CCCCC3	-55%	0%	-1	12µM*
COc1ccc(/C=C2\SC(=O)N(CCCC(=O)Nc3cc(Cl)ccc3C(=O)O)C2=O)cc1	-92%	-2%	3	2.1µM*
Cc1ccccc1CSCC(=O)c1c(N)n(CC(C)C)c(=O)n(C)c1=O	-28%	1%	0	?
Cc1cccc(NC(=O)CCNS(=O)(=O)c2ccc3c(c2)CCCC(=O)N3)c1C	-14%	-1%	nt	nt
COc1ccccc1N1CCN(C(=O)c2oc3c(c2C)C(=O)CC(C)(C)C3)CC1	-54%	-1%	-1	21µM*
SMILES	BRCA1 expr act	Nrf2 activator	IL-2 act	ELG1 repair inh
Cc1nn(-c2ccccc2)c(N2CCCC2)c1/C=N/NC(=O)c1cc2ccccc2cc1O	-67%	0%	0	?
CCN(CC)S(=O)(=O)c1ccc(N2CCOCC2)c(NC(=S)NC(=O)c2ccco2)c1	-12%	2%	-5	16µM*
COc1ccccc1S(=O)(=O)Cc1ccc(C(=O)N2CCCC2)o1	0%	0%	2	1%
CCn1c(C(=O)N2CCCC(C(=O)N3CCN(c4ccccc4)CC3)C2)cc2sccc21 (configuration not stated)	nt	3%	nt	nt
COC(=O)c1ccc(OCC(=O)c2cccc(OC)c2)cc1	2µM*	0%	-3	?
COc1ccc(C(=O)N2CCN(c3ccc(NC(=O)Cc4ccccc4)cc3)CC2)cc1	-26%	0%	0	9.2µM*
CN(C)S(=O)(=O)c1ccc(C(=O)Nc2nnc(-c3ccco3)o2)cc1	6%	2%	1	?
CC(C)(C)c1ccc(-c2nc(C#N)c(NCc3ccncc3)o2)cc1	11µM*	4%	-1	?
Cc1cc(C)n(CCc2nc3c4ccccc4nc(N4CCN(c5ccccc5)CC4)n3n2)n1	6%	0%	nt	nt
COc1ccc(NC(=O)Nc2ccc(F)cc2F)cc1	10µM*	3%	1	?
COc1ccc(N=C2SC(CC(=O)Nc3ccccc3F)C(=O)N2Cc2ccco2)cc1 (configuration not stated)	-44%	0%[9.22 µM]	0	23µM*
Cc1cccc(C)c1NC(=O)Cn1nnc(C(=O)Nc2c(C)cccc2C)c1N	1%	0%	nt	nt
O=S(=O)(c1ccc(-c2nc3ccccc3s2)cc1)N1CCCC1	2.5µM*	3%	-2	?
Cn1cc(Cl)c(C(=O)N/N=C/c2ccc3c4c(cccc24)CC3)n1	1.3µM*	-1%	-3	?
CCOc1ccc(CN(C)C(=O)CNC(=O)c2ccccc2)cc1	-17%	2%	0	1%
N=c1n(CC(=O)c2ccc([N+](=O)[O-])cc2)c2ccccc2n1Cc1ccc(Cl)cc1	-58%	0%	65*	?
O=C1c2cccc(OCC(=O)N3N=C(c4cccs4)CC3c3ccc(F)cc3)c2CCN1Cc1cccnc1 (configuration not stated)	-83%	-1%[9.22 µM]	0	18µM*
Cc1ccc(S(=O)(=O)/N=C(\CN2CCOCC2)N2CCCC2)cc1	30%	0%	2	0%
COc1ccc(-c2cn3cccnc3n2)cc1Br	11µM*	12%	-2	?
O=c1c2oc3ccccc3c2n(Cc2cccc(C(F)(F)F)c2)c(=O)n1Cc1ccc2c(c1)OCO2	nt	0%	nt	nt
COC(=O)C[C@@H]1CC[C@H](NC(=O)Nc2ccc(OC)cc2)[C@@H](CO)O1	nt	nt	0	nt
COc1ccc(NC(=O)c2ccc3c(c2)NC(=O)CS3)cc1S(=O)(=O)Nc1ccc(Br)cc1	-37%	-1%	-2	12µM*
Nc1nsc2ccccc12	-83%	11µM*	-3	-21%
COc1ccc(-c2nnn(Cc3ccccc3F)n2)cc1	4µM*	5%	1	?
COc1ccccc1CNC(=O)C1CCCN(c2nc3ccccc3n3cccc23)C1 (configuration not stated)	nt	-1%	nt	nt
Cc1ccc(C)c2sc(NC(=O)C3CC3)nc12	-56%	11µM*	-3	-6%
COc1ccccc1-c1nnc(SCCOc2ccccc2C)o1	nt	0%	nt	nt
Cc1ccc(/C=C/c2onc(C)c2S(=O)(=O)N2CCC(C(=O)NCC(C)c3ccccc3)CC2)cc1 (configuration not stated)	3%	0%	nt	nt

From PubChem BioAssay
